Test results from PubChem BioAssay (NCATS).
Inconclusive results are not listed. A call without a number means that no potency is given here. Values without a mark were called inactive. Activity calls are given as the source filed them. The call rests on the fitted dose curve; in most records, active means well fitted cell-killing curve with a large enough effect; inconclusive means small, poorly fitted or top-dose-only effect; inactive means flat fitted curve, though single readings scatter. Bridge positions count the residues as written; N and C are the ends. Square brackets hold non-standard residues; d marks the D form. Side chains are listed from the residue outwards. Peptide text beside a SMILES is read from it. * marks the point of attachment. ξ: configuration not given here. Phg(4-OMe) = COc1ccc([C@H](N)C(=O)O)cc1; d(aIle) = CC[C@H](C)[C@@H](N)C(=O)O; d(aThr) = C[C@@H](O)[C@@H](N)C(=O)O; NMeF = CN[C@@H](Cc1ccccc1)C(=O)O; Isobutyryl = CC(C)C(=O)*; ξL = CC(C)CC(N)C(=O)O

Experiment: Vero-766 cells viability qHTS against the NCATS CANVASS Library: Counterscreen for Zika virus inhibition assay (AID 1347394); further: nearly all actives have a fitted effect of over 60% in size
Settings: Vero 766 viability, CellTiter-Glo luminescence, 72 h; series mostly up to 46.1 µM
Description: Natural products and their derivatives continue to be wellsprings of nascent therapeutic potential. However, many laboratories have limited resources for biological evaluation, leaving their previously isolated or synthesized compounds largely or completely untested. To address this issue, the Canvass library of natural products was assembled (https://tripod.nih.gov/canvass), in collaboration with academic and industry researchers, for quantitative high-throughput screening (qHTS) across a diverse set of cell-based and biochemical assays. The pure (>85% purity by liquid chromatography/mass spectrometry [LC/MS]) Canvass library of 346 natural products were submitted by 45 academic laboratories and companies around the world. We collected pure natural products to circumvent deconvolution and structure elucidation due to time and resource limitations. The library was formatted into 1536-well plates and evaluated in 50 qHTS (in an 11-pnt concentration series) bioassays with broad scope of disease-relevant mechanisms. The resulting data set from 50 different assays was then systematically analyzed to identify overall trends and specific natural products with interesting biological activities. Reported herein are the results of each individual qHTS and their corresponding assay protocol. The vero cell viability assay was performed in the absence of Zika virus utilizing Cell Titer Glo to eliminate toxic compounds. A decrease in the luminescence signal is caused by cytotoxic compounds. National Center for Advancing Translational Sciences (NCATS), Rockville, MD National Institute of Health (NIH), Bethesda, Maryland
Zika-counterscreen assay protocol: 1. In a white-solid bottom, 1536-well tissue culture plate (Corning 7494), 3 uL of Vero 766 cells derived (African Green Monkey) were dispensed into columns 1, 2, and 5 - 48 using a Multidrop Combi (Thermo Fisher Scientific) at a final concentration of 1000 cells / well. Media only was dispensed in columns 3 and 4 to be used as a control (100% inhibition). 2. The assay plates were incubated overnight at 37C, 5% CO2, 95% humidity to acclimate and attach. 3. […] of compounds (in DMSO; columns 5-48) were pin transferred into the assay plates using the Kalypsis pin tool (Wako USA) equipped with a 1536-well pin heads. This yields a final concentration range of 0.001 - 77 uM. The assay plates were sealed with breathable film. 4. The assay plates were incubated for 72 hours at 37C, 5% CO2, 95% humidity. 5. After incubation, the seals were removed by Xpeel Automated Plate Seal Remover (Brooks Life Sciences) and 2.5 uL of CellTiter Glo reagent (Promega) was dispensed into the wells (columns 1 - 48, rows 1 - 32). 6. Luminescence signal was obtained via the ViewLux plate reader (Perkin Elmer) using the clear emission filter and 1x binning, 2 seconds exposure settings.
Potency means the concentration at half of the fitted maximal effect.

Row | Compound | Potency | activity change, negative = cytotoxic
1 | C[C@@]1(CCC(=O)Nc2c(O)ccc(C(=O)O)c2O)C(=O)C=C[C@]23C[C@H]4C[C@H](O[C@@]4(C)C2)C31 (stereo not given in full) | inactive | –
2 | CO[C@H]1[C@@H](OC(=O)/C(C)=C\[C@@H]2O[C@@H]2[C@H]2O[C@H]2C)[C@H](O)[C@H](OCC23C[C@@H]4[C@H](C)CC[C@H]4C4(C=O)CC2C=C(C(C)C)C34C(=O)O)O[C@@H]1C (stereo not given in full) | inactive | –
3 | CC[C@H](C)[C@H]1NC(=O)[C@@H](NC(=O)C(C)C)[C@@H](C)OC(=O)[C@H](COC(=O)CNC(C)=O)NC(=O)[C@@H]([C@@H](C)O)NC(=O)[C@H](Cc2ccccc2)N(C)C(=O)[C@H](c2ccc(OC)cc2)NC1=O (Isobutyryl-T[d(aIle)][Phg(4-OMe)][NMeF][d(aThr)]S([Gly-Ac]); ester 1-C) | inactive | –
4 | C[C@@H]1CC[C@]2(C(=O)O)CC[C@]3(C)C(=C2[C@H]1C)CC[C@@H]1[C@@]2(C)CC[C@H](O)C(C)(C)[C@@H]2CC[C@]13C | 18.6 µM (active) | –
5 | C=C1CC[C@@H](Br)C(C)(C)[C@]12CC=C(C)C(=O)C2 | inactive | –
6 | C=C[C@](Cl)(CBr)CCC=C(C)C | inactive | –
7 | C/C=C1/C2=CCCN3C(=O)O[C@H]([C@H]1O)[C@H]23 | inactive | –
8 | O=c1cc(-c2ccc(O)cc2)oc2cc(O)c([C@@H]3OC(CO)[C@H](O)[C@@H](O)[C@H]3O)c(O)c12 (stereo not given in full) | inactive | –
9 | C/C=C(/C)c1c(Cl)c(OC)c(C)c2c1Oc1c(Cl)c(O)c(Cl)c(C)c1C(=O)O2 | 3.71 µM (active) | –
10 | C/C(=C\[C@H](C)C(=O)/C=C/CC1CC(=O)NC(=O)C1)[C@@H]1OC(=O)CCCC/C=C/[C@H](O)[C@@H](O)[C@@H]1C | inactive | –
11 | CCC(=O)N[C@@H](C[C@H](C)C(Cl)(Cl)Cl)C(=O)N1C(=O)C=C(OC)[C@@H]1C[C@H](C)CCl | inactive | –
12 | CCC(=O)N[C@@H](C[C@H](C)C(Cl)(Cl)Cl)C(=O)N1C(=O)C=C(OC)[C@@H]1CC(C)C | inactive | –
13 | COc1cc(O)c(C(=O)[C@@H]2[C@H](CC=C(C)C)C(C)=CC[C@H]2c2ccccc2)c(O)c1 | 23.4 µM (active) | –
14 | C[C@]12CCC[C@](C)(C(=O)O)[C@@H]1CC[C@@]1(C)c3cocc3CC[C@H]21 | inactive | –
15 | COc1ccc([C@@H]2CC(=O)c3c(cc(O)c(C/C=C(\C)CCC=C(C)C)c3O)O2)cc1 | – | -18.7% [at 9.19 µM]
16 | C/C=C/[C@H]1[C@H]2C(=O)c3c(O)c(C)c(O)c(C)c3[C@]1(C(=O)O)C(=O)C=C2C | inactive | –
17 | O[C@H]1c2ccccc2-c2c3c(cc4c2[C@@H]1NCC4)OCO3 | 20.9 µM (active) | –
18 | CC[C@H]1[C@H](C)[C@H](c2cc(OC)c(OC)cc2OC)[C@@H](C)[C@H](c2cc(OC)c(OC)cc2OC)[C@@]12C=C(OC)C(=O)C=C2OC | inactive | –
19 | CCC(=O)CCCCC[C@@H]1NC(=O)[C@H]2CCCCN2C(=O)[C@H](C(C)C)NC(=O)[C@H](Cc2cn(OC)c3ccccc23)NC1=O | 5.88 µM (active) | –
20 | O=C1CC(c2ccc(O)cc2)Oc2cc(O)cc(O)c21 (stereo not given) | inactive | –

Row | Compound | Potency | activity change, negative = cytotoxic
21 | O=C1c2c(O)cc(O)cc2OC(c2ccc(O)cc2)C1O (stereo not given) | inactive | –
22 | CC[C@@H](C)[C@H]1NC(=O)C(CC(C)C)NC(=O)[C@@H](CC(C)C)NC(=O)[C@H](Cc2c[nH]c3ccccc23)NC(=O)CNC(=O)[C@@H](CC(N)=O)NC1=O (stereo partly drawn) (cyclo(GW[dL][ξL][dI][dN])) | inactive | –
23 | [C-]#[N+][C@@]12C(=O)[C@@H]3[C@@H](O[C@@]4(C(=O)N(C)c5cccc1c54)C3(C)C)C(=O)[C@@]2(C)C=C | inactive | –
24 | C[C@@]12CCC[C@@](C)(C(=O)OP(=O)(O)OC[C@H]3O[C@@H](n4cnc5c(N)ncnc54)[C@H](O)[C@@H]3O)[C@H]1C[C@@H](O)[C@@]13C[C@@H](CC[C@@H]21)[C@](C)(O)C3 | inactive | –
25 | CC(C)=CCC[C@]1(C)[C@H]2CC(=O)[C@@]3(CO3)[C@@H]1C2 | inactive | –
26 | C=C1CC[C@@H](O[C@H]2C[C@@](O)([C@H](C)NC(=O)c3[nH]c(C)c(Cl)c3Cl)[C@H](O)[C@@H](C)O2)[C@@H]2C=C[C@H](C)C(/C(O)=C3/C(=O)[C@H](C(C)C)N([C@@H]4O[C@H](C)[C@H](OC(N)=O)[C@H](OC(C)=O)[C@@H]4OC)C3=O)[C@@H]12 (stereo not given in full) | inactive | –
27 | CC(C)=CCCC(C)(O)[C@H]1CC=C(C)C(O)C1 (stereo not given in full) | inactive | –
28 | COc1cc2c(cc1OC)[C@@H](c1ccc3c(c1)OCO3)C(C)C(C)C2=O (stereo not given in full) | inactive | –
29 | COc1cc(/C=C/C(=O)OC[C@@H](Cc2ccc(O)c(OC)c2)[C@@H](COC(=O)/C=C/c2ccc(O)c(OC)c2)Cc2ccc(O)c(OC)c2)ccc1O | 7.41 µM (active) | –
30 | O=C1OC(CCO)c2cccc(O)c21 (stereo not given) | inactive | –
31 | CN1CC[C@@]23c4ccccc4N[C@@H]1[C@@]21CCN(C)[C@@H]3Nc2ccccc21 | inactive | –
32 | C=C[C@@]1(C)CC[C@@H]([C@H](C)C(=O)/C=C/C(C)(C)O)O1 | inactive | –
33 | C=C1CCC2C(C)(C(=O)O)CCC(CC/C(C)=C/C(=O)NC(CCC(N)=O)C(=O)O)[C@@]2(C)C1 (stereo not given in full) | inactive | –
34 | CC[C@@H]1C[C@@]2(CC)OC(=O)[C@@]3(CC)[C@H](CC)[C@@H]1[C@@H]23 | inactive | –
35 | COC1C(C)OC(OCC23C[C@@H]4[C@H](C)CC[C@H]4C4(C=O)CC2C=C(C(C)C)C34C(=O)O)[C@@H](O)[C@H]1O (stereo not given in full) | inactive | –
36 | C=C1C[C@]23C=CC(=O)[C@@](C)(CCCC(C)C(=O)N[C@@H](CO)C(=O)O)[C@@H]2C[C@@H]1CC3 (stereo not given in full) | inactive | –
37 | C/C(=C\[C@@H](C)CC/C=C/CC/C=C/C(=O)O)[C@H](O)[C@H](C)C(=O)CCCC1CC(=O)NC(=O)C1 | inactive | –
38 | C/C(=C\[C@H](C)C(=O)C[C@H](O)CC1CC(=O)NC(=O)C1)[C@@H]1OC(=O)CCCC/C=C/C[C@@H](O)[C@@H]1C | inactive | –
39 | CO[C@@H](C[C@@H](C)[C@@H](O)/C=C/C=C/CNC(=O)C(C)(C)[C@H](O)\C(C)=C/C=C\C=C\Cc1cnco1)[C@]1(O)[C@@H](C)C(=O)N(C)[C@@]12COC2=O | inactive | –
40 | C=C[C@]1(C)CC[C@@H]([C@H](C)C(=O)CC=C(C)C)O1 | inactive | –
